Bioassay records as filed in PubChem.
Shown are actives, neighbours in structure and some others; about 8.8% of the full set was active somewhere.
HT1080 IDH1KD tx = qHTS for induction of synthetic lethality in tumor cells producing 2HG: qHTS for the HT-1080-IDH1KD cell line. Potency, µM (titrated, usually from 46.1 µM), for the others: at the highest dose activity, negative = toxicity, most hits filed as cytotoxic. HT-1080 IDH1 knockdown viability, ATP luminescence, 48 h. 2% of 360,000 active;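 further: potency means the concentration at half of the fitted maximal effect; 0% = DMSO wells and -100% = cell-free medium wells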
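Luminescent ATP read-out (CellTiter-Glo, 10 min at room temperature) after 48 h compound exposure at 37 °C gave viability of IDH1-knockdown HT-1080 cells. Activity was normalised to DMSO and cell-free wells, then fitted as concentration-response curves.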
KB-V1 cytotox = qHTS assay for MDR1-selective chemotherapeutics: Primary screen using the drug-selected MDR subline cells KB-V1; KB-V1 MDR cells viability, CellTiter-Glo, 72 h; Potency, µM (series often up to 46.1 µM), actives largely listed as cytotoxic; 3.4% of 400,000 active; further: potency means the concentration at half of the fitted maximal effect; nearly all actives have a fitted effect of over 60% in size
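Luminescent ATP read-out (CellTiter-Glo, 10 min) measures survival of drug-selected KB-V1 MDR cells after 72 h, 37 degrees C compound exposure. Medium: phenol-red-free DMEM, 10% FBS. Values from fitted concentration-response curves.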
HT1080-NT tox = qHTS for induction of synthetic lethality in tumor cells producing 2HG: qHTS for the HT-1080-NT fibrosarcoma cell line; HT-1080-NT fibrosarcoma viability, CellTiter-Glo ATP luminescence, 48 h; Potency, µM (doses to about 46.1 µM), without a hit: at the top dose activity, negative = less viability, most hits filed as cytotoxic; AID 686970, 2013; 1.6% of 360,000 active;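 further: NT is the 2HG producing partner of a matched IDH1 knockdown line; potency means the concentration at half of the fitted maximal effect; 0% = DMSO-treated cells and -100% = media-only wells without cells; nearly all actives have a fitted effect of over 55% in size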
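Fibrosarcoma NT cells, 750 per well in 5% FBS RPMI, were exposed to compound for 48 hours. Viability: CellTiter-Glo luminescence.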
IL-1B inflam inh = qHTS for Inhibitors of Inflammasome Signaling: IL-1-beta AlphaLISA Primary Screen. THP-1 LPS/ATP IL-1B secretion, AlphaLISA, 16 h; hits give low values. activity change, % at 57.5 µM. 4.7% of 360,000 active. AID 743279, 2014; in the data active means activity change below about -50%; inconclusive means mostly about -30% to -49%
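THP-1 cells pretreated 1 hr with compounds (up to 57.5 uM final), then stimulated with LPS (250 ng/mL final) plus ATP (1.25 mM final); secreted IL-1B measured by AlphaLISA after 16 hr, decreased signal indicating inhibition.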
KB-3-1 tox = qHTS assay for MDR1-selective chemotherapeutics: Primary screen using the parental adenocarcinoma cell KB-3-1 | KB-3-1 viability, CellTiter-Glo ATP luminescence, 72 h | Potency, µM (series often up to 46.1 µM), actives largely listed as cytotoxic | 1.4% of 400,000 active; further: potency means the concentration at half of the fitted maximal effect; nearly all actives have a fitted effect of over 60% in size
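Cytotoxicity measured as CellTiter-Glo luminescence after 72 h at 37 C. Compound titrations were pinned onto drug-naive KB-3-1 parental adenocarcinoma cells grown in DMEM with 10% FBS, and normalized data fitted to concentration-response curves.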
The depositor's hits bear a star. Unless noted, the call rests on the fitted dose curve; in most records, active means well fitted curve in the direction sought with a large enough effect; inconclusive means small, poorly fitted or top-dose-only effect, or another doubt; inactive means no such curve, though single readings can be large; an effect the other way counts as inactive or inconclusive. Unless noted, on the % scale 0 is the no-effect control and ±100 the full control effect.

Results for C[N+]12CCC(CC1)C(=C(c1ccccc1)c1ccccc1)C2 ?
HT1080 IDH1KD tx: inconclusive; KB-V1 cytotox: inactive; HT1080-NT tox: -67.0%; IL-1B inflam inh: 30.3; KB-3-1 tox: inconclusive

Results for O=C1/C(=C\c2ccc(Cl)c(Cl)c2)N2CCC1CC2 ?
HT1080 IDH1KD tx: -7.1%; KB-V1 cytotox: inactive; HT1080-NT tox: 0.7%; IL-1B inflam inh: -79.3*; KB-3-1 tox: inactive

How did CC1=CC(C)CC(C)OC(=O)CC(c2ccc(O)cc2)NC(=O)C(Cc2c(Br)[nH]c3ccccc23)N(C)C(=O)C(C)NC(=O)C(C)C1 (stereo not drawn) do in these assays?
HT1080 IDH1KD tx: 0.0517µM*; KB-V1 cytotox: 1.64µM*; HT1080-NT tox: 1.3µM*; IL-1B inflam inh: -4.2; KB-3-1 tox: 0.184µM*

What do the screens show for `C=C1C(=O)OC2C1CCC(C)C1(O)C=CC(=O)C21C` (stereo not drawn)?
HT1080 IDH1KD tx: inconclusive; KB-V1 cytotox: inconclusive; HT1080-NT tox: inconclusive; IL-1B inflam inh: -108.6*; KB-3-1 tox: inconclusive

Results for CC1CN(c2ccc([N+](=O)[O-])c(N3CCCCC3)c2)CCN1 (stereo not drawn) ?
HT1080 IDH1KD tx: -7.4%; KB-V1 cytotox: inactive; HT1080-NT tox: -12.9%; IL-1B inflam inh: -5.2; KB-3-1 tox: inactive

What do the screens show for `CCCCCCCSc1cc(OC)c(CCN(C)C)cc1OC`?
HT1080 IDH1KD tx: -22.7%; KB-V1 cytotox: inconclusive; HT1080-NT tox: -10.2%; IL-1B inflam inh: -99.5*; KB-3-1 tox: inconclusive

How did Cn1c(=O)n(C)c2cc(CNCCc3ccccc3)ccc21 do in these assays?
KB-V1 cytotox: inactive; KB-3-1 tox: inactive

Results for CN(C)CCN=Cc1c(O)n(CCC2=CCCCC2)c(=O)[nH]c1=O ?
HT1080 IDH1KD tx: -6.4%; KB-V1 cytotox: inactive; HT1080-NT tox: 15.6%; IL-1B inflam inh: -17.5; KB-3-1 tox: inactive

How did C[C@@H]([C@@H](O)c1ccccc1)N(C)C(=O)Cc1ccccc1 do in these assays?
HT1080 IDH1KD tx: 8.4%; KB-V1 cytotox: inactive; HT1080-NT tox: 0.0%; IL-1B inflam inh: 15.4; KB-3-1 tox: inconclusive

How did Cc1ccc(N=Nc2c(O)[nH]c(=O)[nH]c2=O)cc1S(=O)(=O)Nc1ccc(Br)cc1 do in these assays?
HT1080 IDH1KD tx: inconclusive; KB-V1 cytotox: inactive; HT1080-NT tox: inconclusive; IL-1B inflam inh: 4.5; KB-3-1 tox: inactive

Results for CC[C@@H](C)[C@H](C(CC(=O)N1CCCC1[C@@H](OC)[C@H](C)C(=O)N[C@H](Cc1ccccc1)c1nccs1)OC)N(C)C(=O)[C@H](NC(=O)[C@@H](C(C)C)N(C)C)C(C)C (stereo partly drawn) ?
HT1080 IDH1KD tx: inconclusive; KB-V1 cytotox: 0.184µM*; HT1080-NT tox: 0.259µM*; IL-1B inflam inh: 41.1; KB-3-1 tox: inconclusive

Results for N#CC1=C(N)C(C#N)(C#N)C(c2ccncc2)C2CN(C(=O)OCc3ccccc3)CC=C12 (stereo not drawn) ?
HT1080 IDH1KD tx: 20.6µM*; KB-V1 cytotox: inconclusive; HT1080-NT tox: inconclusive; IL-1B inflam inh: inconclusive; KB-3-1 tox: inconclusive

How did COC(=O)C1=C(c2ccc(F)cc2OCc2ccccc2)C[C@@H]2CC[C@H]1N2C(=O)NCc1ccc(F)cc1 do in these assays?
HT1080 IDH1KD tx: -10.3%; KB-V1 cytotox: inactive; HT1080-NT tox: -18.2%; IL-1B inflam inh: -18.5; KB-3-1 tox: inconclusive

Results for COc1ccc(/C=C/C(=O)NC(=S)NCCc2ccc(OC)c(OC)c2)cc1 ?
HT1080 IDH1KD tx: 10µM*; KB-V1 cytotox: inconclusive; HT1080-NT tox: 11.2µM*; IL-1B inflam inh: 31.3; KB-3-1 tox: inactive

Results for CNC(=O)Oc1cccc(-c2cn3cc(Cl)ccc3n2)c1 ?
HT1080 IDH1KD tx: -20.0%; KB-V1 cytotox: inactive; HT1080-NT tox: -21.3%; IL-1B inflam inh: -7.2; KB-3-1 tox: inactive

Results for Cc1cccc(N2C(=O)NC(=O)/C(=C\c3cccn3-c3ccc(Cl)cc3)C2=O)c1 ?
HT1080 IDH1KD tx: inconclusive; KB-V1 cytotox: 18.4µM*; HT1080-NT tox: inconclusive; IL-1B inflam inh: -89.8*; KB-3-1 tox: inconclusive

How did O=C1CC[C@@]2(O)[C@H]3Cc4ccc(O)c5c4[C@@]2(CCN3CC2CC2)[C@H]1O5 do in these assays?
HT1080 IDH1KD tx: 14.9%; KB-V1 cytotox: inactive; HT1080-NT tox: 28.4%; IL-1B inflam inh: 7.5; KB-3-1 tox: inactive

Results for Cc1cc(N2CCCC2)ccc1C=C(C#N)C#N ?
HT1080 IDH1KD tx: 5.6%; KB-V1 cytotox: inactive; HT1080-NT tox: -0.6%; IL-1B inflam inh: 16.9; KB-3-1 tox: inactive

How did CCN(CC)N=O do in these assays?
HT1080 IDH1KD tx: 16.2%; KB-V1 cytotox: inactive; HT1080-NT tox: -7.6%; IL-1B inflam inh: -96.7*; KB-3-1 tox: inactive

How did CNC(=O)Oc1ccc2c(c1)[C@]1(C)CCN(C)C1N2C (stereo partly drawn) do in these assays?
HT1080 IDH1KD tx: -5.4%; KB-V1 cytotox: inactive; HT1080-NT tox: 24.4%; IL-1B inflam inh: -10.5; KB-3-1 tox: inactive

Results for COC(=O)C1=C(c2ccc(F)cc2OCc2ccccc2)C[C@@H]2CC[C@H]1N2C(=O)NCc1ccc(C)cc1 ?
HT1080 IDH1KD tx: -12.7%; KB-V1 cytotox: inactive; HT1080-NT tox: -9.2%; IL-1B inflam inh: -59.0*; KB-3-1 tox: inconclusive

What do the screens show for `CCCCCSc1cc(OC)c(CCN)cc1OC`?
HT1080 IDH1KD tx: inconclusive; KB-V1 cytotox: inconclusive; HT1080-NT tox: inconclusive; IL-1B inflam inh: -27.5; KB-3-1 tox: 20.6µM*

What do the screens show for `COC(=O)C1=C(c2ccc(F)cc2OCc2ccccc2)C[C@@H]2CC[C@H]1N2C(=O)N1CCC(O)(c2ccc(Cl)cc2)CC1`?
HT1080 IDH1KD tx: -13.4%; KB-V1 cytotox: inconclusive; HT1080-NT tox: -7.7%; IL-1B inflam inh: -52.8*; KB-3-1 tox: inconclusive

What do the screens show for `O=c1[nH]c2ccccc2n1C1CCN(C(c2cc3ccccc3o2)c2nnnn2-c2ccc3c(c2)OCCO3)CC1` (stereo not drawn)?
HT1080 IDH1KD tx: 18.4µM*; KB-V1 cytotox: inconclusive; HT1080-NT tox: inconclusive; IL-1B inflam inh: inconclusive; KB-3-1 tox: inconclusive

What do the screens show for `CCC(=NCCC(c1ccccc1)c1ccccc1)c1c(O)n(C)c(=O)n(C)c1=O`?
HT1080 IDH1KD tx: -17.1%; KB-V1 cytotox: inconclusive; HT1080-NT tox: -22.7%; IL-1B inflam inh: 15.3; KB-3-1 tox: inconclusive

How did CC[N+]12CCC(CC1)C(=C(c1ccccc1)c1ccccc1)C2 do in these assays?
HT1080 IDH1KD tx: -8.5%; KB-V1 cytotox: inactive; HT1080-NT tox: -11.7%; IL-1B inflam inh: 0.0; KB-3-1 tox: 14.6µM*

How did CCOc1ccc(S(=O)(=O)N(C)c2ccc(OCC(=O)N3c4ccc(C)cc4C4CN(C)CCC43)cc2)cc1 (stereo not drawn) do in these assays?
HT1080 IDH1KD tx: inconclusive; KB-V1 cytotox: inactive; IL-1B inflam inh: -50.4*; KB-3-1 tox: inactive

Results for Cc1cccc(-c2nc3ccc(C(=O)N4CCC5(CC4)OCCO5)cc3nc2-c2cccc(C)c2)c1 ?
HT1080 IDH1KD tx: inconclusive; KB-V1 cytotox: inactive; HT1080-NT tox: inconclusive; IL-1B inflam inh: -77.3*; KB-3-1 tox: inconclusive
